Rows were chosen to be rich in hits. Some 3.5% of all compounds tested hit in one or more screens of this group.
FBW7 activator: activators of human E3 ligase FBW7; Q969H0; AlphaScreen FBW7–phospho-cyclin E peptide binding, activator screen; normalized activity (activation), % at 26.1 µM; 650,000 compounds, 0.13% hits; in the data active means normalized activity above about 1.9%;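 further: purified mutant Fbw7 with reduced substrate affinity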
TEAD-YAP inh: TEAD-YAP interaction inhibition. inhibition, % at 9.12 µM. HEK-TIYL cells, TEAD-Gal4/YAP UAS-luciferase luminescence. AID 1259422. 640,000 compounds, 1.4% hits; in the data active means inhibition above about 32%;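 further: 0% = median of test compound wells and 100% = reference inhibitor wells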
GPR151 activ: activates the human receptor GPR151; 650,000 compounds, 1% hits; Q8TDV0; PathHunter beta-arrestin GPR151 cells, luminescence; AID 1508602; activation, % at 11.2 µM; in the data active means activation above about 4.9%;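 further: 0% = median of compound wells and 100% = cells with positive control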
Target sequence (Q8TDV0 whole entry, looked up): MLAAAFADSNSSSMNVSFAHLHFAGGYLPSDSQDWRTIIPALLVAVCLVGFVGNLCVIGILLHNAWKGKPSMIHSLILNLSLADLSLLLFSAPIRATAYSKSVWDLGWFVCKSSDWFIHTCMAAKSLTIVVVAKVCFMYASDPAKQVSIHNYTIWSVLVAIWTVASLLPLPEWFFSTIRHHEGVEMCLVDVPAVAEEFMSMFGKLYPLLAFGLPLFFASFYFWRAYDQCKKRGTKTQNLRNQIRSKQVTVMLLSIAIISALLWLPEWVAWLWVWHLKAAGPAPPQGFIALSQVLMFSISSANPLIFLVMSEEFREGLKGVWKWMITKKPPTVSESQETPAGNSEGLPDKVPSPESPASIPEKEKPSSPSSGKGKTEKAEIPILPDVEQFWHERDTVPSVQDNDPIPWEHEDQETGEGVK
MITF inh: blocks human microphthalmia-associated transcription factor; O75030; AlphaScreen MITF homodimerization, bead proximity signal; inhibition, % at 2.6 µM; 650,000 compounds, 0.91% hits; in the data active means inhibition above about 50%;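 further: 0% = vehicle wells with protein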
GPR151 conf act: confirmation of human GPR151 activators; GPR151 PathHunter beta-arrestin cells, luminescence, 90 min; % of EA-reagent control over plate median; 6,700 tested, under 10 active; shares compounds with GPR151 activ; activation, % at 11.2 µM;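 active means mean percent activation across replicates above the confirmation screen cutoff of 4.91%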
GPR119 ag: counter-screen for GPR151 activators: effect on human GPR119; shares compounds with GPR151 activ; activation, % at 11.2 µM; GPR119 PathHunter beta-arrestin cells, luminescence, 90 min; 0 = compound-well median, 100 = enzyme-acceptor control; 6,700 compounds, 0.3% hits;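 active means mean percent activation in the counterscreen above 29.09%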;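 further: counterscreen on off-target GPR119 to flag nonselective hits from the GPR151 activator screen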
Numbers without * were called inactive; ! = not confirmed by another sample.

Screening O=C(Nc1c(F)cccc1F)c1ccc(Cl)cc1 returned FBW7 activator -0.2, TEAD-YAP inh -0.9, GPR151 activ 7.7*, MITF inh 3.0, GPR151 conf act -0.6 and GPR119 ag -0.5.
COc1ccc(-c2nc(NCCO)c3ncn(C4CCCCC4)c3n2)cc1 was read as FBW7 activator 0.3, TEAD-YAP inh -4.0, GPR151 activ 6.0*, MITF inh 12.2, GPR151 conf act 0.8 and GPR119 ag -4.2.
`COc1cc(CN2Cc3ccccc3OC(C)C2)cc(OC)c1OC` (stereo not drawn) gave FBW7 activator 0.0, TEAD-YAP inh -0.7, GPR151 activ -0.8 and MITF inh -0.8.
For O=C(CSc1nnnn1-c1ccc(F)cc1)NCCc1ccccc1 the results were FBW7 activator 0.3, TEAD-YAP inh 6.9, GPR151 activ -0.5 and MITF inh 20.0.
`C=CCn1c(C(=O)OCC)cc2oc(C)cc21` gave FBW7 activator -0.1, TEAD-YAP inh 3.6, GPR151 activ 5.7*, MITF inh -6.7, GPR151 conf act -0.1 and GPR119 ag 5.9.
For Nc1ccc(-c2cnc3c(Nc4ccccc4Oc4ccccc4)nccn23)cc1 the results were FBW7 activator 0.4, TEAD-YAP inh 17.0, GPR151 activ -0.7 and MITF inh 14.8.
`O=C(O)CCCCCN1C(=O)C(O)=C(C(=O)/C=C/c2ccccc2)C1c1ccccc1Cl` (stereo not drawn) gave FBW7 activator -0.1, TEAD-YAP inh 5.6, GPR151 activ 5.0*, MITF inh -9.1, GPR151 conf act 0.6 and GPR119 ag 11.3.
Screening Cc1csc(S(=O)(=O)N2CCC(CO)(Cc3ccccc3Cl)CC2)c1 returned FBW7 activator 0.0, TEAD-YAP inh -10.4, GPR151 activ 27.3*, MITF inh -3.5, GPR151 conf act -1.1 and GPR119 ag -7.1.
For COc1ccc(C(=O)c2sc3nc(C)cc(C)c3c2N)c(OC)c1 the results were FBW7 activator 1.5, TEAD-YAP inh -4.8, GPR151 activ 7.0*, MITF inh 1.7, GPR151 conf act -0.1 and GPR119 ag 8.5.
Cc1cccc(OCCCn2c(C(C)O)nc3ccccc32)c1 (stereo not drawn) was read as FBW7 activator 1.0, TEAD-YAP inh 4.0, GPR151 activ -0.5 and MITF inh 9.3.
Cc1[nH][nH]c(=O)c1C(c1ccc(-c2cccc([N+](=O)[O-])c2)o1)c1c(C)[nH][nH]c1=O was read as FBW7 activator -0.2, TEAD-YAP inh -0.2, GPR151 activ 0.2 and MITF inh 1.4.
For O=S(=O)(c1ccc(F)cc1)N1CCSCC1 the results were FBW7 activator -0.1, TEAD-YAP inh -6.0, GPR151 activ 5.8*, MITF inh -6.8, GPR151 conf act 0.6 and GPR119 ag 11.6.
Screening CCOC(=O)N1CCN(C(=O)C2CCCN(c3nn4c(=O)cc(C)nc4s3)C2)CC1 (stereo not drawn) returned FBW7 activator 0.2, TEAD-YAP inh -1.0, GPR151 activ 5.6*, MITF inh -11.2, GPR151 conf act 0.1 and GPR119 ag -10.8.
CC[n+]1c(/C=C2\Sc3ccccc3N2C)ccc2cccc(C)c21 was read as FBW7 activator -0.2, TEAD-YAP inh 86.5*, GPR151 activ 5.4*, MITF inh 37.2, GPR151 conf act 0.5 and GPR119 ag 6.7.
Screening O=C(/C=C/c1ccc(F)cc1)Nc1ccc([N+](=O)[O-])cc1Br returned FBW7 activator -0.2, TEAD-YAP inh -4.4, GPR151 activ 1.1 and MITF inh -7.7.
CC1(C)CC2CC(C)(CN2C(=O)COC(=O)/C(C#N)=C/c2ccc3c(c2)OCO3)C1 (stereo not drawn) was read as FBW7 activator -0.1, TEAD-YAP inh 1.6, GPR151 activ 6.1*, MITF inh 2.1, GPR151 conf act -0.9 and GPR119 ag -13.2.
Screening CC(Nc1ccccc1)C(=O)N1CCc2ccccc21 (stereo not drawn) returned FBW7 activator 0.0, TEAD-YAP inh -24.4, GPR151 activ -0.7 and MITF inh 9.3.
Screening COc1ccc(-n2nc(C(=O)Nc3ccc(C)c(F)c3)c3ccccc3c2=O)cc1 returned FBW7 activator 0.0, TEAD-YAP inh 1.5, GPR151 activ 1.0 and MITF inh 7.3.
`COC(=O)CCC(=O)OC1(C)C(=O)C=C2C=C(C3CC3)OC=C2C1=O` (stereo not drawn) gave FBW7 activator 0.1, GPR151 activ 5.8*, MITF inh 17.3, GPR151 conf act -0.1 and GPR119 ag 9.1.
`Cc1nc(CCNC(=O)CC2C(=O)NCCN2Cc2ccccc2F)sc1C` (stereo not drawn) gave FBW7 activator -0.2, TEAD-YAP inh -0.8, GPR151 activ -2.0 and MITF inh -3.8.
CC(C)(CO)NC(=O)c1cccc(S(=O)(=O)N2CCCC2)c1 was read as FBW7 activator 0.3, TEAD-YAP inh 5.1, GPR151 activ -0.2 and MITF inh 12.7.
`Cc1cccc(NC(=O)CC(C)S(=O)(=O)c2ccc3c(c2)SCC(=O)N3)c1C` (stereo not drawn) gave FBW7 activator 0.0, TEAD-YAP inh 1.4, GPR151 activ 5.8*, MITF inh -1.9, GPR151 conf act -0.2 and GPR119 ag -0.8.
For COc1ccccc1NC(=O)NNC(=O)CN(C)S(=O)(=O)c1ccc(C)cc1 the results were FBW7 activator 0.2, TEAD-YAP inh 7.8, GPR151 activ 5.3*, MITF inh 4.2, GPR151 conf act 0.2 and GPR119 ag 4.1.
For Cc1ccc(S(=O)(=O)N2CCCC2CNC(=O)C(=O)NC2CCCCCC2)cc1 (stereo not drawn) the results were FBW7 activator -0.2, TEAD-YAP inh 9.8, GPR151 activ 0.5 and MITF inh 2.6.
Screening COc1cc2nc(Nc3ccncc3)nc(Nc3ccc(N4CCOCC4)cc3)c2cc1OC returned FBW7 activator -0.2, TEAD-YAP inh -7.1, GPR151 activ 6.6*, MITF inh 17.9, GPR151 conf act -0.3 and GPR119 ag -2.5.
Screening CCOc1ccc(NC(=O)c2nnn(-c3ccccc3OC)c2C)cc1 returned FBW7 activator 0.7, TEAD-YAP inh -1.8, GPR151 activ 5.7*, MITF inh 9.3, GPR151 conf act -0.2 and GPR119 ag 0.0.
Screening CCOc1ccc(/C=C/C(=O)O)c(OCC)c1 returned FBW7 activator 0.0, TEAD-YAP inh 1.6, GPR151 activ 0.9 and MITF inh 7.8.
